Assay results as given in PubChem BioAssay AID1850 (Southern Research Specialized Biocontainment Screening …, 2009).
About 1,000 (0.32%) of roughly 310,000 compounds were called active. The list is a sample of the results. Results with a measured potency or affinity are listed apart. Unmarked numbers belong to inactive results. How the calls were made is not given here.

assay: Inhibition of PhoP regulon, Salmonella typhi GFP reporter cells, confirmation, 4 h (AID 1850); settings: Salmonella Typhi PhoP-promoter GFP reporter, fluorescence, at 50 µM, active compounds read high;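 further: 0% = induced wells with vehicle and 100% = uninduced wells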

| SMILES | inhibition [%] |
| --- | --- |
| COc1ccc(C(C)NC(=O)Cc2cccs2)cc1 (stereo not given) | 1.87 |
| O=C(Nc1nnc(Cc2ccccc2F)s1)c1ccccc1Cl | -2.4 |
| O=C(COC(=O)C1CCN(c2ccc(C(F)(F)F)cn2)CC1)NCc1ccc(F)cc1 | 2.12 |
| CC(Oc1ccccc1)C(=O)Nc1ccc(S(=O)(=O)Nc2nccs2)cc1 (stereo not given) | -2.94 |
| COC(=O)c1c(C(=O)OC)c(-c2ccc(OC)cc2)n2c1CS(=O)(=O)C2 | -2.28 |
| CCOc1ccccc1N(CC(=O)N1CCOCC1)S(=O)(=O)c1ccccc1 | 11.6 |
| CCOc1ncccc1C(=O)Nc1cccc(Cl)c1Cl | -6.65 |
| COC(=O)c1ccc(C)c(NC(=O)CCc2cc(OC)c(OC)c(OC)c2)c1 | 8.83 |
| COc1cc(/C=N/NC(=O)c2ccncc2)cc(OC)c1OC | 6.9 |
| COc1cccc(C(O)c2cnc(C(C)C)n2C)c1 (stereo not given) | 5.41 |
| CCCC(=O)Nc1c2c(nn1-c1ccc(F)cc1)CS(=O)(=O)C2 | -3.29 |
| CCCCNC(=O)c1cn(CC)c2cc(N3CCN(C(=O)c4ccco4)CC3)c(F)cc2c1=O | -5.26 |
| CCn1cc(C(=O)NCCCO)c(=O)c2cc(F)c(N3CCN(C)CC3)cc21 | 6.73 |
| CCCCCCNC(=O)c1cn(CC)c2cc(N3CCN(C)CC3)c(F)cc2c1=O | -4.8 |
| CCn1cc(C(=O)NN)c(=O)c2cc(F)c(N3CCOCC3)cc21 | -10.2 |
| CCn1cc(C(=O)NN)c(=O)c2cc(F)c(N3CCN(C)CC3)cc21 | 3.76 |
| CCn1cc(C(=O)N[C@H](C)c2ccccc2)c(=O)c2cc(F)c(N3CCN(C)CC3)cc21 | 2.31 |
| CCn1cc(C(=O)NCC2CCCO2)c(=O)c2cc(F)c(N3CCN(C)CC3)cc21 (stereo not given) | 1.91 |
| Cc1cccn2c(=O)c(C(=O)NCCCN3CC(C)CC(C)C3)c(O)nc12 (stereo not given) | 0.48 |
| COc1cccc2cc(C(=O)OCC(=O)NCc3ccc4c(c3)OCO4)c(=O)oc12 | 7.88 |
| CS(=O)(=O)N1CCN(c2ccccc2NC(=S)NC(=O)c2cccs2)CC1 | -10.5 |
| N#CCSc1nccc(/C=C/c2ccccc2)n1 | 6.91 |

| SMILES | inhibition [%] |
| --- | --- |
| O=C(O)C[C@H]1c2cc(F)ccc2S(=O)(=O)N1C1CCCC1 | -2.28 |
| CC(=O)Nc1ccccc1N(C)S(=O)(=O)c1ccc(C)cc1 | -1.46 |
| Cn1c(=O)n(C)c2cc([N+](=O)[O-])c(N3CCN(C(=O)c4ccc(Cl)cc4)CC3)cc21 | -4.31 |
| CCCc1cc(=O)n2[nH]c(C)nc2n1 | 18.9 |
| Cc1ccc(O)c(C(=O)CC(=O)c2cccc(F)c2)c1 | 8.82 |
| Cc1ccc(C(=O)CC(=O)c2cccc(F)c2)c(O)c1 | 5.16 |
| Cc1cccc(C(=O)CC(=O)c2cc(Cl)ccc2O)c1 | 1.32 |
| O=C(CC(=O)c1ccccc1O)c1ccc(F)cc1 | 3.76 |
| Cc1cc(C)c(C(=O)CC(=O)c2ccccc2Cl)c(O)c1 | 11.6 |
| Cc1ccc(C(=O)CC(=O)c2cc(Cl)ccc2O)cc1 | -2.62 |
| CC(CC(=O)NCc1ccco1)S(=O)(=O)c1ccc2c(c1)CCN2C(=O)C1CC1 (stereo not given) | -3.2 |
| O=c1c(C/C=C/c2ccccc2)c(O)ccn1CCc1c[nH]c2ccccc12 | 4.16 |
| CCOCCOC(NC(=O)c1ccccc1)(C(F)(F)F)C(F)(F)F | -1.49 |
| CCOC(=O)CSc1nc(Nc2ccc3c(c2)OCO3)c2ccccc2n1 | -1.83 |
| O=C(COc1ccc(Br)cc1CNCCCN1CCOCC1)Nc1ccccc1 | -6.17 |
| COc1cccc(-c2nc(N)nc(SC)c2C#N)c1 | 5.06 |
| CC(C)n1c(CN2CCN(C)CC2)nc2c1c(=O)n(C)c(=O)n2C | 2.65 |
| O=c1[nH]c(C2CCN(S(=O)(=O)c3ccccc3)CC2)nc2c1nnn2Cc1ccc2c(c1)OCCO2 | -22.2 |
| OCC1(Cc2ccc(F)cc2)CCCN(CCc2ccccc2)C1 (stereo not given) | 0.44 |
| CCOc1ccccc1NC(=O)c1ccc2c(c1)C(=O)N(CC1CCCO1)C2=O (stereo not given) | -5.65 |
| O=C(Nc1ccc(C2=NCCN2)cc1)c1ccc(Cl)c(C(=O)Nc2ccc(C3=NCCN3)cc2)c1 | 1.21 |
| Cc1cccc(NC(=O)Nc2ccncc2)c1 | 16.9 |

| SMILES | inhibition [%] |
| --- | --- |
| C/C(CC(=O)Nc1cc(C)ccn1)=N\NC(=O)c1ccncc1 | 3.7 |
| CCOC(=O)Cn1c(=N)n(CCOc2ccc(OC)cc2)c2ccccc21 | 10.3 |
| CCOC(=O)Cn1c(=N)n(CCOc2cccc(C)c2)c2ccccc21 | -0.323 |
| O=C(NCc1ccccn1)C1CN(S(=O)(=O)c2ccccc2)CCN1S(=O)(=O)c1ccccc1 (stereo not given) | 1.61 |
| Cc1sc2ncnc(SCC(=O)N3CCCC(C(F)(F)F)C3)c2c1C (stereo not given) | 8.83 |
| Cc1cc(OCC(=O)N2CCC[C@@H]2C(=O)O)c2c(C)c(C)c(=O)oc2c1 | 5.08 |
| O=C1CCCN1c1ncc(S(=O)(=O)c2ccc([N+](=O)[O-])cc2)s1 | 0.41 |
| O=C(Nc1ncc([N+](=O)[O-])s1)C1CC(=O)N(c2ccc(F)cc2)C1 (stereo not given) | 13 |
| O=C(CCc1nnc2ccc(N3CCCCC3)nn12)NCc1ccco1 | -3.14 |
| Cc1cc(C)c2nc(N(CCCN(C)C)C(=O)c3ccc(S(=O)(=O)N4CC(C)OC(C)C4)cc3)sc2c1 (stereo not given) | 7.15 |
| O=C1NC(c2ccco2)Nc2ccccc21 (stereo not given) | -3.49 |
| O=C1CC(c2ccco2)Sc2ccccc2N1 (stereo not given) | -2.22 |
| O=C1CC(c2ccccc2)CC(=O)C1=CN1CCCC1 (stereo not given) | -0.41 |
| COCCCNC(=S)NNC(=O)c1cccnc1 | 1.9 |
| COCCCNC(=S)NNC(=O)c1csc(C)n1 | 3.64 |
| O=C(CCc1ccccc1)NNC(=S)NC(=O)c1ccc(Cl)cc1 | 10.2 |
| CC(=O)NNC(=S)NC(=O)c1ccc(C)cc1 | 9.68 |
| Cc1ccc(C(=O)NNC(=S)NC(=O)c2ccc(Cl)cc2)cc1 | 6.07 |
| CC(=O)NC(=S)NNC(=O)CCc1ccccc1 | -2.11 |
| Cc1ccc(C(=O)NC(=S)NNC(=O)c2ccccc2)cc1 | 19.1 |
| CC(=O)NNC(=S)NC(=O)c1cccc([N+](=O)[O-])c1 | 5.04 |
